Measured values reported in the supplement of paper PMC10849652.
About 8,800 targets were measured; listed, in parts, are those with a hit and a random draw of the rest. About 0.5% of all pairs of compound and target were hits. Values without a mark were called inactive.

Experiments:
Assay in all cases: log2 fold change, soluble protein after heating vs DMSO (PISA); higher = thermal stabilisation; K562 lysate, 10 uM; active = over 0.2 and 3.5 SD of the protein, either way, in both replicates (recomputed)
lapatinib = compound: CS(=O)(=O)CCNCc1ccc(-c2ccc3ncnc(Nc4ccc(OCc5cccc(F)c5)c(Cl)c4)c3c2)o1 [lapatinib]
Procedure, shortened: (§1)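 Pellets of K562 cells were dounce-homogenised in PBS pH 7.4 with 1 mM MgCl2, and the crude extract was held at 1 mg/mL protein for a 30 min treatment with 10 μM compound. Aliquots were heated for 3 min over 48°C-58°C and pooled before NP-40 was added to 0.5% at 4°C. The supernatant from 21,000xg for 90 min was quantified by TMTpro 16plex LC-MS/MS with channel sums equalised. Values are reported from duplicates as log-two fold change in thermal stability relative to solvent controls.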

pictilisib = compound: CS(=O)(=O)N1CCN(Cc2cc3nc(-c4cccc5[nH]ncc45)nc(N4CCOCC4)c3s2)CC1 [pictilisib]
Procedure, shortened: as §1

crizotinib = compound: C[C@@H](Oc1cc(-c2cnn(C3CCNCC3)c2)cnc1N)c1c(Cl)ccc(F)c1Cl [crizotinib]
Procedure, shortened: as §1

[1] = compound: C[C@H](C1=CC=C(C=C1)C(=O)NC2=C3C=CNC3=NC=C2)N
Procedure, shortened: as §1

duvelisib = compound: C[C@H](Nc1ncnc2nc[nH]c12)c1cc2cccc(Cl)c2c(=O)n1-c1ccccc1 [duvelisib]
Procedure, shortened: as §1

gandotinib = compound: Cc1cc(Nc2cc(CN3CCOCC3)c3nc(C)c(Cc4ccc(Cl)cc4F)n3n2)n[nH]1 [gandotinib]
Procedure, shortened: as §1

tozasertib = compound: Cc1cc(Nc2cc(N3CCN(C)CC3)nc(Sc3ccc(NC(=O)C4CC4)cc3)n2)n[nH]1 [tozasertib]
Procedure, shortened: as §1

doramapimod = compound: Cc1ccc(-n2nc(C(C)(C)C)cc2NC(=O)Nc2ccc(OCCN3CCOCC3)c3ccccc23)cc1 [doramapimod]
Procedure, shortened: as §1

bafetinib = compound: Cc1ccc(NC(=O)c2ccc(CN3CC[C@H](N(C)C)C3)c(C(F)(F)F)c2)cc1Nc1nccc(-c2cncnc2)n1 [bafetinib]
Procedure, shortened: as §1

[2] = compound: Cc1cccc(CC(=O)N2CCc3c2ccc(-c2cn(C)c4ncnc(N)c24)c3F)n1
Procedure, shortened: as §1

Chain of UniProt Q12815 (Q12815 whole entry, looked up): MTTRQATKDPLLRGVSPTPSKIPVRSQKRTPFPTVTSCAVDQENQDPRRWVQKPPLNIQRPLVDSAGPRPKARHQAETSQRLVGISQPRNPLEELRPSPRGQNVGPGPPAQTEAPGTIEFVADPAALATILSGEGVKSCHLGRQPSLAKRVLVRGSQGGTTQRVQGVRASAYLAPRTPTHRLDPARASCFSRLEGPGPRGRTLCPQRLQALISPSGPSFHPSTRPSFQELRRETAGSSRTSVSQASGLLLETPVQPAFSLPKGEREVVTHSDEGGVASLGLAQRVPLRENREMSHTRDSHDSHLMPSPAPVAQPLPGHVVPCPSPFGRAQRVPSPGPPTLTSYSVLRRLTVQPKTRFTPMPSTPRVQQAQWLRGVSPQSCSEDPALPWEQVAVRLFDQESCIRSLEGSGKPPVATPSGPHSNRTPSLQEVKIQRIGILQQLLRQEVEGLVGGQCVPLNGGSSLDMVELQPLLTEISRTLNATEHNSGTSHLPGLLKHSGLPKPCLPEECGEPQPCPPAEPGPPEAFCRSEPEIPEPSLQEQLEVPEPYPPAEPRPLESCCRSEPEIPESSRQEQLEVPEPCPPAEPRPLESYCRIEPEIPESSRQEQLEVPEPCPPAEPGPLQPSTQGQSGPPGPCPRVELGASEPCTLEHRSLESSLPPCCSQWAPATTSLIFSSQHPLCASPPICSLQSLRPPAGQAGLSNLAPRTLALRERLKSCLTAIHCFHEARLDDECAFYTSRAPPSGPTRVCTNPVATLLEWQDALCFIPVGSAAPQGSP
Chain of UniProt Q96CW5 (Q96CW5 whole entry, looked up): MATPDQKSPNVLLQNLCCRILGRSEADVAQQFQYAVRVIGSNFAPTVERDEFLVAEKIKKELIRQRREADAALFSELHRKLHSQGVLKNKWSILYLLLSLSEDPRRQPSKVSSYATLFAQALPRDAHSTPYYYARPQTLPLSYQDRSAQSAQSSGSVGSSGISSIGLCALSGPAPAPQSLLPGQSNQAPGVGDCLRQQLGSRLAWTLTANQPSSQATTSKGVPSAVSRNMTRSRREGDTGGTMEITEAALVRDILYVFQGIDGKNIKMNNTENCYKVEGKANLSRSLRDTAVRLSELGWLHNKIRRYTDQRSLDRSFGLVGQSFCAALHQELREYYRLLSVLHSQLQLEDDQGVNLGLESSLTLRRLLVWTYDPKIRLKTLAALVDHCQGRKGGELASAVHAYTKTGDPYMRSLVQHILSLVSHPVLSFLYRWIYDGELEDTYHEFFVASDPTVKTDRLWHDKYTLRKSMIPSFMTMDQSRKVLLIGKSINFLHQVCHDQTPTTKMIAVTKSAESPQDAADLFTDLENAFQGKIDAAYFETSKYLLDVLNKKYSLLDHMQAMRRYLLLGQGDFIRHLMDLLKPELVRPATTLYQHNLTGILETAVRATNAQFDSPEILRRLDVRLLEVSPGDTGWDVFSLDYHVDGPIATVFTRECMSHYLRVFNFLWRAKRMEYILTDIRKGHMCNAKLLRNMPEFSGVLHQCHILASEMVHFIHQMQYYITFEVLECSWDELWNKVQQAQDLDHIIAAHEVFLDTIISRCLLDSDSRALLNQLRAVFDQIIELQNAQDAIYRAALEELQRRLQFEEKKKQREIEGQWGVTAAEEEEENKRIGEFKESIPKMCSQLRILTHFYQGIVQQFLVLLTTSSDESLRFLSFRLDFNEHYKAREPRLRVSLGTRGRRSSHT
Chain of UniProt Q13595 (Q13595 whole entry, looked up): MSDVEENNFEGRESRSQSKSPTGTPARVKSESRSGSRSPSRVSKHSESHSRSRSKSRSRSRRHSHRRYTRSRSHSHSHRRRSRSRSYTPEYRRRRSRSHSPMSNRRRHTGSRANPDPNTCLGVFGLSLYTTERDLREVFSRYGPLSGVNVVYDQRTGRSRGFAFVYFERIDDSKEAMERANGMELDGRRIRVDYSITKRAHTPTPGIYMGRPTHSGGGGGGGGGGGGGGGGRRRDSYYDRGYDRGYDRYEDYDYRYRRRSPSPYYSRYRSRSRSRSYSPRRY
Chain of UniProt P43897 (P43897 whole entry, looked up): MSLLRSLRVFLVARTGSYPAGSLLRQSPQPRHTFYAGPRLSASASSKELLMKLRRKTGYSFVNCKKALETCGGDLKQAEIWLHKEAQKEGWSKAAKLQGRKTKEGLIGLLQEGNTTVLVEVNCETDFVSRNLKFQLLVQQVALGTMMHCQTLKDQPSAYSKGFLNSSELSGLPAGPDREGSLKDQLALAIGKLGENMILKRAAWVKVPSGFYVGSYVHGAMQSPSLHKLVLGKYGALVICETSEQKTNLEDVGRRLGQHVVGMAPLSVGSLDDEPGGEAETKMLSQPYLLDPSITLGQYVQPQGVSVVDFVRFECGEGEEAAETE
Chain of UniProt P17480 (P17480 whole entry, looked up): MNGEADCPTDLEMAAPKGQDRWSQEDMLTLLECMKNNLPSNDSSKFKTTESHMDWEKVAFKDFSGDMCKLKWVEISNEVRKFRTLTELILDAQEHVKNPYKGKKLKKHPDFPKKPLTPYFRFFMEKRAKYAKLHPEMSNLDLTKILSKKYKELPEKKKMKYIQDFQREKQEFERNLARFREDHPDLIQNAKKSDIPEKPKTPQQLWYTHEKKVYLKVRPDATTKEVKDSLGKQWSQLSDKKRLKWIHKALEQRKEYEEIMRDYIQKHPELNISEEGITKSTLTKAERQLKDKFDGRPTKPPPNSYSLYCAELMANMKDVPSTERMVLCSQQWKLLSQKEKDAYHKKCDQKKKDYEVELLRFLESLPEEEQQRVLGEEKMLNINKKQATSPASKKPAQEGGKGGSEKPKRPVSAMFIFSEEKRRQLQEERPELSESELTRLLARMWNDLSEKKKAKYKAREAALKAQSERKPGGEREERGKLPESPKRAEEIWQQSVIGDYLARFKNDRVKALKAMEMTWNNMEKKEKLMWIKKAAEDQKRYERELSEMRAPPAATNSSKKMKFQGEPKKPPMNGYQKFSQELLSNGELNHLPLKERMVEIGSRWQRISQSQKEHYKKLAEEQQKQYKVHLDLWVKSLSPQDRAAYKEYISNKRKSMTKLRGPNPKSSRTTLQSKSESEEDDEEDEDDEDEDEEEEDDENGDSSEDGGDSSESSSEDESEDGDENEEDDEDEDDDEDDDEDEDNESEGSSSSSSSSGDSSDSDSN
Chain of UniProt Q14157 (Q14157 whole entry, looked up): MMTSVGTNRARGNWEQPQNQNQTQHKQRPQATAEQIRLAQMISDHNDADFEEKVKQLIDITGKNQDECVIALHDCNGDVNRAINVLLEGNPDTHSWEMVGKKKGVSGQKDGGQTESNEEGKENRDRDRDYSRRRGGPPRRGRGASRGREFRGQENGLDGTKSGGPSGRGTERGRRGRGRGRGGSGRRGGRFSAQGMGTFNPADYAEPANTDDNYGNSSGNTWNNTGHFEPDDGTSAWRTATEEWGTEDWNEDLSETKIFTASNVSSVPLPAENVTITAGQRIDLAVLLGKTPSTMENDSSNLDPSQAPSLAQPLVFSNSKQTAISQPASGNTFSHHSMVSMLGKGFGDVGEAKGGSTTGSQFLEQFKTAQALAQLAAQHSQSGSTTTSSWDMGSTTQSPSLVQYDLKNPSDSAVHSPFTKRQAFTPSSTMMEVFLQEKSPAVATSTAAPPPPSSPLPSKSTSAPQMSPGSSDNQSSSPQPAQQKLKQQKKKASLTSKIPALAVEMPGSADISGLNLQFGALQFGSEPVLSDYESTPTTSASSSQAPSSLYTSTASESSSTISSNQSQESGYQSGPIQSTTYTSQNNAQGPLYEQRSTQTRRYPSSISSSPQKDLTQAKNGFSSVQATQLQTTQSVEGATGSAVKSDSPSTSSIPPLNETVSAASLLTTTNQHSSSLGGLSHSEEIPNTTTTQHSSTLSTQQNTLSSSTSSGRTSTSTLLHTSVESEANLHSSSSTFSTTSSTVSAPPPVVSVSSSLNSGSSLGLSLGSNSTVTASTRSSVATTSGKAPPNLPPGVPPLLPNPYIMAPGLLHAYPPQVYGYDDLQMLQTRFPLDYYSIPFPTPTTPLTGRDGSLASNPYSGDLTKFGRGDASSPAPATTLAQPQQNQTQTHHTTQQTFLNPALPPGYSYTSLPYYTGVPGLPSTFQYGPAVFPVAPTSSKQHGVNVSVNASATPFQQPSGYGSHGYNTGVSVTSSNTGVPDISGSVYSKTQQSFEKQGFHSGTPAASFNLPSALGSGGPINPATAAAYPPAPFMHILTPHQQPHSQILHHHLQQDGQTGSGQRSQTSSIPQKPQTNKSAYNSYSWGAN
Chain of UniProt Q9H4B7 (Q9H4B7 whole entry, looked up): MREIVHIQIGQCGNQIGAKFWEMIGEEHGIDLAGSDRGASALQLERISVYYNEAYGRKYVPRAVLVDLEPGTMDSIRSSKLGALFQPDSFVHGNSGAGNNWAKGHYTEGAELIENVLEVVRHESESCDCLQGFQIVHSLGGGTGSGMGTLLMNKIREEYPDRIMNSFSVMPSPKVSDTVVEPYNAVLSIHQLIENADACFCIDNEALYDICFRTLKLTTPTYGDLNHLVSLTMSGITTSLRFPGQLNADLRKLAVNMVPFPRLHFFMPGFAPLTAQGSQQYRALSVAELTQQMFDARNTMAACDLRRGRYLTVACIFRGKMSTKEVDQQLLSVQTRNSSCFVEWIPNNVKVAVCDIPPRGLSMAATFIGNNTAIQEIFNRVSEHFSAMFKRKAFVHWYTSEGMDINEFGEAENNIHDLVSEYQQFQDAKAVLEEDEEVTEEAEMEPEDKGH
Chain of UniProt Q53H54 (Q53H54 whole entry, looked up): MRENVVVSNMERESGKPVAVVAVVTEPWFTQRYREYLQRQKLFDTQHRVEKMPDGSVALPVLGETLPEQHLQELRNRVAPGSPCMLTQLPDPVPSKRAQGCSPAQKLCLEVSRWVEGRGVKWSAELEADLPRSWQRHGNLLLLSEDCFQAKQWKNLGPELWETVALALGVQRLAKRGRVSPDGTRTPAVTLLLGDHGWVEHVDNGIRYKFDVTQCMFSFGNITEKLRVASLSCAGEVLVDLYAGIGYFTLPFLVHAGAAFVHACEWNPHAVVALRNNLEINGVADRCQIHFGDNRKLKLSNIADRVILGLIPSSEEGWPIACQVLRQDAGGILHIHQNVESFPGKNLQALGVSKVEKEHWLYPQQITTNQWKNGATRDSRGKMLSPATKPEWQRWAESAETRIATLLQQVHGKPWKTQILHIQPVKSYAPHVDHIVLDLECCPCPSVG

Target	log2 fold change (lapatinib)	log2 fold change (pictilisib)	log2 fold change (crizotinib)	log2 fold change [1]	log2 fold change (duvelisib)	log2 fold change (gandotinib)	log2 fold change (tozasertib)	log2 fold change (doramapimod)	log2 fold change (bafetinib)	log2 fold change [2]
TTC12 isoform 2 (UniProt Q9H892)	-0.053	-0.153	-0.068	-0.416	0.143	0.031	0.092	0.022	-0.14	0.445 (active)
TNIK isoform 4 (UniProt Q9UKE5)	-0.017	0.012	-0.055	0.038	0.004	0.153	0.098	0.205	-0.007	-0.04
TRIM33 isoform 2 (UniProt Q9UPN9)	-0.034	0.008	-0.015	-0.07	-0.002	-0.023	0.011	0.021	-0.038	0.056
TUBGCP3 (UniProt Q96CW5)	-0.017	0.012	-0.055	-0.012	0.036	-0.054	0.027	0.014	-0.057	0.013
TROAP (UniProt Q12815)	0.001	-0.088	0.038	-0.065	-0.095	0.072	-0.009	-0.008	-0.1	0.004
TRMT12 (UniProt Q53H54)	0.064	-0.02	-0.03	-0.289	0.055	-0.054	-0.021	0.059	-0.021	0.14
UBXN10 (UniProt Q96LJ8)	-0.041	0.006	0.02	-0.001	0.035	0.06	0.006	-0.003	-0.081	-0.065
TMEM87A (UniProt Q8NBN3)	-0.007	-0.015	0.016	-0.082	0.012	0.242 (active)	-0.029	0.026	-0.007	0.248 (active)
TUBB6 (UniProt Q9BUF5)	-0.038	-0.015	-0.056	0.003	0.009	-0.009	-0.02	-0.047	-0.023	-0.018
UBE3B (UniProt Q7Z3V4)	-0.019	0.025	-0.027	-0.174	0.136	-0.17	-0.005	0.083	-0.082	0.203
UBTF (UniProt P17480)	-0.013	-0.024	-0.037	0.071	-0.015	-0.103	0.004	-0.008	-0.039	-0.011
TSFM (UniProt P43897)	0.003	-0.007	-0.056	0.012	0.025	-0.122	0.047	0.06	-0.026	-0.034
TPM4 isoform 2 (UniProt P67936)	0.007	0	0.091	0.329 (active)	0.011	-0.138	-0.027	0.002	0.075	-0.164
TPM1 (UniProt H7BYY1)	0.028	0.042	0.096	0.063	-0.004	-0.118	0.012	-0.025	0.026	-0.158
TBL2 (UniProt Q9Y4P3)	-0.025	-0.002	-0.007	-0.068	0.014	-0.053	0.063	0.032	-0.013	0.055
TUBB1 (UniProt Q9H4B7)	-0.006	-0.007	-0.025	0.093	-0.01	-0.015	-0.027	-0.046	0.036	-0.06
TRA2A (UniProt Q13595)	-0.012	0.032	-0.184	-0.048	-0.048	-0.011	0.015	0.086	0.042	0.053
TUBA4A (UniProt P68366)	-0.02	0.012	-0.048	-0.066	0.034	0.121	0.011	0.045	-0.028	0.035
TLK1 isoform 2 (UniProt Q9UKI8)	-0.047	0.135	-0.061	-0.032	-0.048	0.456 (active)	0.014	0.011	-0.014	0.022
UBAP2L isoform 5 (UniProt Q14157)	-0.022	-0.116	0.099	-0.002	-0.047	0.034	-0.049	-0.121	-0.015	-0.026
TJP1 isoform 2 (UniProt Q07157)	-0.015	-0.028	0.016	-0.065	-0.014	0.075	-0.002	0.014	-0.062	0.111
TXNRD2 (UniProt Q9NNW7)	0	-0.017	0.003	-0.046	0.084	0.059	-0.042	-0.066	0.041	0.034
TBRG4 (UniProt Q969Z0)	-0.021	-0.039	-0.031	0.08	0.006	-0.269 (active)	0.038	-0.012	-0.029	-0.021
TUBE1 (UniProt Q9UJT0)	-0.008	-0.005	0.095	0.214	-0.01	-0.076	0.054	-0.034	-0.066	-0.029
TFIP11 (UniProt Q9UBB9)	-0.032	0.061	-0.085	-0.031	-0.053	-0.097	0.051	0.043	-0.114	0.06
TRIM65 (UniProt Q6PJ69)	0.028	-0.035	-0.046	-0.06	0.072	-0.102	0.042	-0.02	0.034	0.088
TPM4 (UniProt P67936)	-0.002	-0.043	0.003	-0.001	-0.021	0.039	-0.098	-0.029	-0.055	-0.018
TRIP12 isoform 2 (UniProt Q14669)	-0.109	0.016	-0.029	-0.012	0.05	-0.042	0.024	-0.006	-0.06	0.06
TOE1 (UniProt Q96GM8)	0.002	-0.057	0.003	-0.023	0.052	-0.016	0.059	-0.04	0.047	0.059
TYW3 (UniProt Q6IPR3)	-0.014	0.008	-0.022	-0.144	0.018	0.1	0	0.054	0.051	0.176
